# Measurements: article PMC8384837, “Expanding the binding specificity for RNA recognition by a PUF domain”
# Columns and labels:
# Assay in all cases: yeast three-hybrid, YBZ-1, SC-Leu-His + 0.5 mM 3-AT, 4 days
# Settings in all cases: tags: N-Gal4 AD-HA kept; label: inside an RPR1-promoter hybrid RNA with tandem MS2 sites; ssRNA
# PUM1 PUF domain R3-RTR = PUM1 PUF domain R3-RTR (Homo sapiens, UniProt Q14671 828-1176, C935R;R936T;Q939R)
# Method in brief: (§1)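 A centromeric plasmid in strain YBZ-1 co-expressed Pumilio-1 PUF domain libraries, randomized at the three base-contacting residues of each repeat, with matching RNA elements; the strain carries a LexA–MS2 coat fusion and a HIS3 reporter. After four days on SC-Leu (input) or SC-Leu-His + 0.5 mM 3-AT (selection), the repeat regions were PCR-amplified and Illumina-sequenced. The interaction score is the log change in variant frequency from input to selection, using log2 and a pseudocount of 1 where absent.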
# PUM1 PUF domain R8-KYC = PUM1 PUF domain R8-KYC (Homo sapiens, UniProt Q14671 828-1176, N1122K;Q1126C)
# Sequence of PUM1 PUF domain R8-KYC (Q14671 828-1176 N1122K/Q1126C): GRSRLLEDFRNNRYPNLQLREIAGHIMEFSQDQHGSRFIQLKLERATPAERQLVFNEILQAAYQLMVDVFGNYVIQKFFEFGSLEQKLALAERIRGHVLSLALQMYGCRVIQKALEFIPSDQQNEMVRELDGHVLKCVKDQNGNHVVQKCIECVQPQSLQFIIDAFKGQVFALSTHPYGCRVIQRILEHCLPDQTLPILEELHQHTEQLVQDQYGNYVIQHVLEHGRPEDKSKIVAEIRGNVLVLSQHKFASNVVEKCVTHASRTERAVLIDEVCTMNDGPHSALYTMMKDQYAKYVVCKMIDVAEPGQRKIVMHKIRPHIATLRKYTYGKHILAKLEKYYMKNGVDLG
# Method in brief: as §1
# PUM1 PUF domain R8-MWR = PUM1 PUF domain R8-MWR (Homo sapiens, UniProt Q14671 828-1176, N1122M;Y1123W;Q1126R)
# Sequence of PUM1 PUF domain R8-MWR (Q14671 828-1176 N1122M/Y1123W/Q1126R): as the sequence (Q14671 828-1176 N1122K/Q1126C) above, with K295M, Y296W, C299R counted along it
# Method in brief: as §1
# PUM1 PUF domain R8-HWR = PUM1 PUF domain R8-HWR (Homo sapiens, UniProt Q14671 828-1176, N1122H;Y1123W;Q1126R)
# Sequence of PUM1 PUF domain R8-HWR (Q14671 828-1176 N1122H/Y1123W/Q1126R): as the sequence (Q14671 828-1176 N1122K/Q1126C) above, with K295H, Y296W, C299R counted along it
# Method in brief: as §1
# PUM1 PUF domain R8-PYS = PUM1 PUF domain R8-PYS (Homo sapiens, UniProt Q14671 828-1176, N1122P;Q1126S)
# Sequence of PUM1 PUF domain R8-PYS (Q14671 828-1176 N1122P/Q1126S): as the sequence (Q14671 828-1176 N1122K/Q1126C) above, with K295P, C299S counted along it
# Method in brief: as §1
# PUM1 PUF domain R2-LWY = PUM1 PUF domain R2-LWY (Homo sapiens, UniProt Q14671 828-1176, N899L;Y900W;Q903Y)
# Sequence of PUM1 PUF domain R2-LWY (Q14671 828-1176 N899L/Y900W/Q903Y): as the sequence (Q14671 828-1176 N1122K/Q1126C) above, with N72L, Y73W, Q76Y, K295N, C299Q counted along it
# Method in brief: as §1
# PUM1 PUF domain R5-RFG = PUM1 PUF domain R5-RFG (Homo sapiens, UniProt Q14671 828-1176, C1007R;R1008F;Q1011G)
# Sequence of PUM1 PUF domain R5-RFG (Q14671 828-1176 C1007R/R1008F/Q1011G): as the sequence (Q14671 828-1176 N1122K/Q1126C) above, with C180R, R181F, Q184G, K295N, C299Q counted along it
# Method in brief: as §1
# PUM1 PUF domain R4-DYV = PUM1 PUF domain R4-DYV (Homo sapiens, UniProt Q14671 828-1176, N971D;H972Y;Q975V)
# Sequence of PUM1 PUF domain R4-DYV (Q14671 828-1176 N971D/H972Y/Q975V): as the sequence (Q14671 828-1176 N1122K/Q1126C) above, with N144D, H145Y, Q148V, K295N, C299Q counted along it
# Method in brief: as §1
# PUM1 PUF domain R4-PFD = PUM1 PUF domain R4-PFD (Homo sapiens, UniProt Q14671 828-1176, N971P;H972F;Q975D)
# Sequence of PUM1 PUF domain R4-PFD (Q14671 828-1176 N971P/H972F/Q975D): as the sequence (Q14671 828-1176 N1122K/Q1126C) above, with N144P, H145F, Q148D, K295N, C299Q counted along it
# Method in brief: as §1
# PUM1 PUF domain R4-AMV = PUM1 PUF domain R4-AMV (Homo sapiens, UniProt Q14671 828-1176, N971A;H972M;Q975V)
# Sequence of PUM1 PUF domain R4-AMV (Q14671 828-1176 N971A/H972M/Q975V): as the sequence (Q14671 828-1176 N1122K/Q1126C) above, with N144A, H145M, Q148V, K295N, C299Q counted along it
# Method in brief: as §1
# PUM1 PUF domain R1-TVE = PUM1 PUF domain R1-TVE (Homo sapiens, UniProt Q14671 828-1176, S863T;R864V;Q867E)
# Sequence of PUM1 PUF domain R1-TVE (Q14671 828-1176 S863T/R864V/Q867E): as the sequence (Q14671 828-1176 N1122K/Q1126C) above, with S36T, R37V, Q40E, K295N, C299Q counted along it
# Method in brief: as §1
# PUM1 PUF domain R5-QKN = PUM1 PUF domain R5-QKN (Homo sapiens, UniProt Q14671 828-1176, C1007Q;R1008K;Q1011N)
# Sequence of PUM1 PUF domain R5-QKN (Q14671 828-1176 C1007Q/R1008K/Q1011N): as the sequence (Q14671 828-1176 N1122K/Q1126C) above, with C180Q, R181K, Q184N, K295N, C299Q counted along it
# Method in brief: as §1
# PUM1 PUF domain R5-RFA = PUM1 PUF domain R5-RFA (Homo sapiens, UniProt Q14671 828-1176, C1007R;R1008F;Q1011A)
# Sequence of PUM1 PUF domain R5-RFA (Q14671 828-1176 C1007R/R1008F/Q1011A): as the sequence (Q14671 828-1176 N1122K/Q1126C) above, with C180R, R181F, Q184A, K295N, C299Q counted along it
# Method in brief: as §1
# PUM1 PUF domain R5-HRM = PUM1 PUF domain R5-HRM (Homo sapiens, UniProt Q14671 828-1176, C1007H;Q1011M)
# Sequence of PUM1 PUF domain R5-HRM (Q14671 828-1176 C1007H/Q1011M): as the sequence (Q14671 828-1176 N1122K/Q1126C) above, with C180H, Q184M, K295N, C299Q counted along it
# Method in brief: as §1
# PUM1 PUF domain R5-KFT = PUM1 PUF domain R5-KFT (Homo sapiens, UniProt Q14671 828-1176, C1007K;R1008F;Q1011T)
# Sequence of PUM1 PUF domain R5-KFT (Q14671 828-1176 C1007K/R1008F/Q1011T): as the sequence (Q14671 828-1176 N1122K/Q1126C) above, with C180K, R181F, Q184T, K295N, C299Q counted along it
# Method in brief: as §1
# PUM1 PUF domain R3-ARG = PUM1 PUF domain R3-ARG (Homo sapiens, UniProt Q14671 828-1176, C935A;Q939G)
# Sequence of PUM1 PUF domain R3-ARG (Q14671 828-1176 C935A/Q939G): as the sequence (Q14671 828-1176 N1122K/Q1126C) above, with C108A, Q112G, K295N, C299Q counted along it
# Method in brief: as §1
# PUM1 PUF domain R8-PWS = PUM1 PUF domain R8-PWS (Homo sapiens, UniProt Q14671 828-1176, N1122P;Y1123W;Q1126S)
# Sequence of PUM1 PUF domain R8-PWS (Q14671 828-1176 N1122P/Y1123W/Q1126S): as the sequence (Q14671 828-1176 N1122K/Q1126C) above, with K295P, Y296W, C299S counted along it
# Method in brief: as §1
# PUM1 PUF domain R8-KYQ = PUM1 PUF domain R8-KYQ (Homo sapiens, UniProt Q14671 828-1176, N1122K)
# Sequence of PUM1 PUF domain R8-KYQ (Q14671 828-1176 N1122K): as the sequence (Q14671 828-1176 N1122K/Q1126C) above, with C299Q counted along it
# Method in brief: as §1
# PUM1 PUF domain R5-LYM = PUM1 PUF domain R5-LYM (Homo sapiens, UniProt Q14671 828-1176, C1007L;R1008Y;Q1011M)
# Sequence of PUM1 PUF domain R5-LYM (Q14671 828-1176 C1007L/R1008Y/Q1011M): as the sequence (Q14671 828-1176 N1122K/Q1126C) above, with C180L, R181Y, Q184M, K295N, C299Q counted along it
# Method in brief: as §1
# PUM1 PUF domain R3-KHV = PUM1 PUF domain R3-KHV (Homo sapiens, UniProt Q14671 828-1176, C935K;R936H;Q939V)
# Sequence of PUM1 PUF domain R3-KHV (Q14671 828-1176 C935K/R936H/Q939V): as the sequence (Q14671 828-1176 N1122K/Q1126C) above, with C108K, R109H, Q112V, K295N, C299Q counted along it
# Method in brief: as §1
# Sequence of PUM1 PUF domain R3-RTR (Q14671 828-1176 C935R/R936T/Q939R): as the sequence (Q14671 828-1176 N1122K/Q1126C) above, with C108R, R109T, Q112R, K295N, C299Q counted along it
sequence,measurement,setting,value
GGCUAGAACUAGUGGAUCCCCCGGCGCCCGGCGGCUCGAGCCCGGGUAAGUGUAAGUAGUCUGCAUGCCGCCGGGCGCCAUGCCUGCAGGUCGACUCUAGAAAACAUG,binding signal,PUM1 PUF domain R3-RTR,1.03 log2 enrichment (interaction score)
GGCUAGAACUAGUGGAUCCCCCGGCGCCCGGCGGCUCGAGCCCGGGUAAGCGUAAAUAGUCUGCAUGCCGCCGGGCGCCAUGCCUGCAGGUCGACUCUAGAAAACAUG,binding signal,PUM1 PUF domain R8-KYC,6.06 log2 enrichment (interaction score)
same,binding signal,PUM1 PUF domain R8-MWR,4.99 log2 enrichment (interaction score)
same,binding signal,PUM1 PUF domain R8-HWR,7.03 log2 enrichment (interaction score)
same,binding signal,PUM1 PUF domain R8-PYS,3.23 log2 enrichment (interaction score)
GGCUAGAACUAGUGGAUCCCCCGGCGCCCGGCGGCUCGAGCCCGGGUAAGGGUAAAUAGUCUGCAUGCCGCCGGGCGCCAUGCCUGCAGGUCGACUCUAGAAAACAUG,binding signal,PUM1 PUF domain R8-MWR,2.37 log2 enrichment (interaction score)
GGCUAGAACUAGUGGAUCCCCCGGCGCCCGGCGGCUCGAGCCCGGGUAAGUGUAAAAAGUCUGCAUGCCGCCGGGCGCCAUGCCUGCAGGUCGACUCUAGAAAACAUG,binding signal,PUM1 PUF domain R2-LWY,8.01 log2 enrichment (interaction score)
GGCUAGAACUAGUGGAUCCCCCGGCGCCCGGCGGCUCGAGCCCGGGUAAGUGUGAAUAGUCUGCAUGCCGCCGGGCGCCAUGCCUGCAGGUCGACUCUAGAAAACAUG,binding signal,PUM1 PUF domain R5-RFG,2.66 log2 enrichment (interaction score)
GGCUAGAACUAGUGGAUCCCCCGGCGCCCGGCGGCUCGAGCCCGGGUAAGUGUACAUAGUCUGCAUGCCGCCGGGCGCCAUGCCUGCAGGUCGACUCUAGAAAACAUG,binding signal,PUM1 PUF domain R4-DYV,6.74 log2 enrichment (interaction score)
same,binding signal,PUM1 PUF domain R4-PFD,1.86 log2 enrichment (interaction score)
same,binding signal,PUM1 PUF domain R4-AMV,1.83 log2 enrichment (interaction score)
GGCUAGAACUAGUGGAUCCCCCGGCGCCCGGCGGCUCGAGCCCGGGUAAGUGUAAAUGGUCUGCAUGCCGCCGGGCGCCAUGCCUGCAGGUCGACUCUAGAAAACAUG,binding signal,PUM1 PUF domain R1-TVE,2.57 log2 enrichment (interaction score)
GGCUAGAACUAGUGGAUCCCCCGGCGCCCGGCGGCUCGAGCCCGGGUAAGUGUCAAUAGUCUGCAUGCCGCCGGGCGCCAUGCCUGCAGGUCGACUCUAGAAAACAUG,binding signal,PUM1 PUF domain R5-QKN,2.32 log2 enrichment (interaction score)
same,binding signal,PUM1 PUF domain R5-RFA,5.36 log2 enrichment (interaction score)
same,binding signal,PUM1 PUF domain R5-RFG,5.07 log2 enrichment (interaction score)
same,binding signal,PUM1 PUF domain R5-HRM,1.79 log2 enrichment (interaction score)
same,binding signal,PUM1 PUF domain R5-KFT,5.09 log2 enrichment (interaction score)
GGCUAGAACUAGUGGAUCCCCCGGCGCCCGGCGGCUCGAGCCCGGGUAAGUGUUAAUAGUCUGCAUGCCGCCGGGCGCCAUGCCUGCAGGUCGACUCUAGAAAACAUG,binding signal,PUM1 PUF domain R5-RFA,4.55 log2 enrichment (interaction score)
same,binding signal,PUM1 PUF domain R5-RFG,5.49 log2 enrichment (interaction score)
same,binding signal,PUM1 PUF domain R5-HRM,4.33 log2 enrichment (interaction score)
GGCUAGAACUAGUGGAUCCCCCGGCGCCCGGCGGCUCGAGCCCGGGUAAGUGUAAAUAGUCUGCAUGCCGCCGGGCGCCAUGCCUGCAGGUCGACUCUAGAAAACAUG,binding signal,PUM1 PUF domain R3-ARG,3.94 log2 enrichment (interaction score)
same,binding signal,PUM1 PUF domain R4-DYV,5.94 log2 enrichment (interaction score)
same,binding signal,PUM1 PUF domain R5-RFA,2.39 log2 enrichment (interaction score)
same,binding signal,PUM1 PUF domain R8-KYC,2.79 log2 enrichment (interaction score)
same,binding signal,PUM1 PUF domain R4-PFD,3.55 log2 enrichment (interaction score)
same,binding signal,PUM1 PUF domain R8-PWS,2.42 log2 enrichment (interaction score)
same,binding signal,PUM1 PUF domain R8-KYQ,5.9 log2 enrichment (interaction score)
same,binding signal,PUM1 PUF domain R5-RFG,3.09 log2 enrichment (interaction score)
same,binding signal,PUM1 PUF domain R5-HRM,1.49 log2 enrichment (interaction score)
same,binding signal,PUM1 PUF domain R8-MWR,4.37 log2 enrichment (interaction score)
same,binding signal,PUM1 PUF domain R5-LYM,2.36 log2 enrichment (interaction score)
same,binding signal,PUM1 PUF domain R3-RTR,0.19 log2 enrichment (interaction score)
same,binding signal,PUM1 PUF domain R4-AMV,3.03 log2 enrichment (interaction score)
GGCUAGAACUAGUGGAUCCCCCGGCGCCCGGCGGCUCGAGCCCGGGUAAGUGUAUAUAGUCUGCAUGCCGCCGGGCGCCAUGCCUGCAGGUCGACUCUAGAAAACAUG,binding signal,PUM1 PUF domain R4-DYV,6.86 log2 enrichment (interaction score)
same,binding signal,PUM1 PUF domain R4-PFD,5.34 log2 enrichment (interaction score)
same,binding signal,PUM1 PUF domain R4-AMV,1.51 log2 enrichment (interaction score)
GGCUAGAACUAGUGGAUCCCCCGGCGCCCGGCGGCUCGAGCCCGGGUAAGUGUAAUUAGUCUGCAUGCCGCCGGGCGCCAUGCCUGCAGGUCGACUCUAGAAAACAUG,binding signal,PUM1 PUF domain R3-KHV,2.96 log2 enrichment (interaction score)
same,binding signal,PUM1 PUF domain R3-ARG,0.5 log2 enrichment (interaction score)
same,binding signal,PUM1 PUF domain R3-RTR,4.46 log2 enrichment (interaction score)
